Assay outcomes from PubChem BioAssay.
An excerpt weighted towards active compounds, which were near 2.3% of everything screened.
M1 ag parental: M1 agonist counterscreen hit in parental CHO-K1 cells; AID 602248; activation, % at 3 µM; Fluo-8 calcium fluorescence; scaled to maximal ATP response, vehicle zero; 360,000 tested, 0.48% active; in the data active means activation above about 15%;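 further: untransfected CHO-K1 host cells lacking M1 receptor as counterscreen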
M1 PAM parental: counter-screen for M1 PAMs: effect in parental CHO-K1 cells; 360,000 tested, 0.02% active; ATP EC20, Fluo-8 calcium fluorescence; 0% at ATP EC20, 100% at ATP max; activation, % at 3 µM;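 active means activation above the run cutoff, the mean activation of all test compounds plus 3 SD, cut at about 40% in these data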;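 further: peak over basal fluorescence ratio in a 140 s read after ATP addition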
CHO-K1 Ca antag: M1 antagonist counterscreen hit in parental CHO-K1 cells; AID 602250; 360,000 tested, 0.6% active; inhibition, % at 3 µM; ATP-induced calcium, Fluo-8 fluorescence;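 active means inhibition above a per-plate cutoff, the plate's mean sample inhibition plus 3 SD, cut at about 24% in these data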;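 further: 0% = DMSO plus EC80 ATP and 100% = DMSO alone without ATP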
CHRM1 antagonist: blocks human M1 muscarinic receptor; P11229; CHO-K1 hM1, Fluo-8 calcium fluorescence, ACh EC80 antagonist; inhibition, % at 3 µM; 360,000 tested, 1.3% active; AID 588852;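 active means percent inhibition above its own plate's cutoff, namely the mean of that plate's compound wells plus 3 SD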;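 further: peak over basal fluorescence ratio during 140 s after agonist addition; 0% = ACh EC80 plus DMSO and 100% = DMSO alone without agonist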
Target sequence (P11229 whole entry, looked up): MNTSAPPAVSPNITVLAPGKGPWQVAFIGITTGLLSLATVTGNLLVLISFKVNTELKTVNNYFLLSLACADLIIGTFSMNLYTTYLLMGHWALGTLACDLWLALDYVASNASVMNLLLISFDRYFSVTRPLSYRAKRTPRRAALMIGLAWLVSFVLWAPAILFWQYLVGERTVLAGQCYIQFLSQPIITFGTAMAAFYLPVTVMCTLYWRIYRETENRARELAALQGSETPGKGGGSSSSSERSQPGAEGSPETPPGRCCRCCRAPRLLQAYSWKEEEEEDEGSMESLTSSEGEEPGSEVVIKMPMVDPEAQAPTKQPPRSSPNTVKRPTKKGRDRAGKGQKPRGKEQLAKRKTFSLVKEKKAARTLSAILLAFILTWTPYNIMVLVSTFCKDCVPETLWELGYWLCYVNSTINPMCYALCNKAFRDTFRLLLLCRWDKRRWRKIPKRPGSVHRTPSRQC
CHRM1 agonist: human M1 muscarinic receptor agonism. P11229. CHO-K1 hM1, Fluo-8 calcium fluorescence, agonist mode; 0% DMSO, 100% acetylcholine EC100. activation, % at 3 µM. 360,000 tested, 0.33% active;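 active means activation above the run's mean compound activation plus 3 SD, cut at about 16% in these data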;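 further: peak over basal fluorescence ratio within a 140 s kinetic read after compound addition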
CHRM1 PAM: potentiates human M1 receptor response to acetylcholine; P11229; CHO-K1 hM1, Fluo-8 calcium fluorescence, ACh EC20; 0% = ACh EC20, 100% = maximal ACh; activation, % at 3 µM; 360,000 tested, 0.088% active; in the data active means activation above about 19%, passing the limit was not always enough
Numbers without * were called inactive.

`CN(N=C(c1ccccc1)c1ccccc1)c1ccccc1` gave M1 ag parental 1, M1 PAM parental 16, CHO-K1 Ca antag -6, CHRM1 antagonist -6, CHRM1 agonist 1 and CHRM1 PAM 5.
`CCOC(=O)C1=CCN(S(=O)(=O)c2ccccc2C)C1c1ccc(Br)cc1` (stereo not given) gave M1 ag parental 2, M1 PAM parental 14, CHO-K1 Ca antag 7, CHRM1 antagonist 8, CHRM1 agonist -1 and CHRM1 PAM -5.
Screening CCc1cccc(NS(=O)(=O)c2csc(C(N)=O)c2)c1 returned M1 ag parental 16*, M1 PAM parental -3, CHO-K1 Ca antag 8, CHRM1 antagonist 24, CHRM1 agonist 1 and CHRM1 PAM -15.
COc1ccc(CNC(=O)Cc2nn(C)c(=O)c3ccccc23)cc1 was read as M1 ag parental 11, M1 PAM parental -6, CHO-K1 Ca antag 24*, CHRM1 antagonist 26, CHRM1 agonist 4 and CHRM1 PAM -11.
Cc1cccc(NC(=O)Cn2ccn(-c3ccc4c(c3)OCCO4)c(=O)c2=O)c1 was read as M1 ag parental 0, M1 PAM parental -8, CHO-K1 Ca antag -10, CHRM1 antagonist -26, CHRM1 agonist 0 and CHRM1 PAM 7.
For Cc1ccc(C(=O)NCc2ccc3c(c2)OCO3)cc1Cl the results were M1 ag parental 0, M1 PAM parental -19, CHO-K1 Ca antag 24*, CHRM1 antagonist 16, CHRM1 agonist -3 and CHRM1 PAM -3.
For CCN1CCN(c2ccc(N3CCN(S(=O)(=O)c4cccc([N+](=O)[O-])c4)CC3)nn2)CC1 the results were M1 ag parental 1, M1 PAM parental 7, CHO-K1 Ca antag -4, CHRM1 antagonist 34*, CHRM1 agonist -10 and CHRM1 PAM -23.
Screening COc1cc(-c2cc3nc(NCc4cccc(Cl)c4)ccn3n2)cc(OC)c1OC returned M1 ag parental 3, M1 PAM parental 15, CHO-K1 Ca antag -13, CHRM1 antagonist 0, CHRM1 agonist -4 and CHRM1 PAM -8.
For CN1CCN(c2nc3c(c(=O)[nH]c(=O)n3C)n2CCSc2nc3ccccc3s2)CC1 the results were M1 ag parental 0, M1 PAM parental -9, CHO-K1 Ca antag 27*, CHRM1 antagonist -4, CHRM1 agonist 18* and CHRM1 PAM -7.
COc1ccc(S(=O)(=O)NCc2csc(C)n2)cc1OC was read as M1 ag parental 2, M1 PAM parental 15, CHO-K1 Ca antag -1, CHRM1 antagonist -13, CHRM1 agonist -3 and CHRM1 PAM 7.
`COc1ccccc1/C=C/CN1CCC(n2nccc2NC(=O)CCc2ccccc2)CC1` gave M1 ag parental 15*, M1 PAM parental -16, CHO-K1 Ca antag 24*, CHRM1 antagonist 31, CHRM1 agonist 1 and CHRM1 PAM -7.
CC1(C(=O)O)CCC(C(=O)N2CCCCC2)C1(C)C (stereo not given) was read as M1 ag parental 0, M1 PAM parental 13, CHO-K1 Ca antag -10, CHRM1 antagonist -5, CHRM1 agonist -2 and CHRM1 PAM 4.
Screening CCN(CC)CCCNC(=O)c1cc(-c2ccccc2)c(N2CCCCC2)s1 returned M1 ag parental 3, M1 PAM parental 9, CHO-K1 Ca antag -14, CHRM1 antagonist 55*, CHRM1 agonist -9 and CHRM1 PAM -25.
C=CCNc1nc2c(c(=O)n(C)c(=O)n2C)n1CC was read as M1 ag parental 1, M1 PAM parental -9, CHO-K1 Ca antag 31*, CHRM1 antagonist 0, CHRM1 agonist -1 and CHRM1 PAM 7.
`O=C(NCC(=O)N1CCN(C/C=C/c2ccccc2)CC1)c1ccc(Br)cc1` gave M1 ag parental 2, M1 PAM parental 7, CHO-K1 Ca antag -20, CHRM1 antagonist 33*, CHRM1 agonist 18* and CHRM1 PAM -15.
Cc1cccc2c1N(CCOc1ccc(C(C)(C)C)cc1)C(=O)C2=O was read as M1 ag parental 0, M1 PAM parental -4, CHO-K1 Ca antag 5, CHRM1 antagonist -1, CHRM1 agonist 21* and CHRM1 PAM -7.
